RORg inh – qHTS for inhibitors of ROR gamma transcriptional activity; Drosophila S2 Gal4-RORgamma UAS-luciferase reporter, 20 h; Potency, µM (highest dose often 53.6 µM), hits mostly inhibitors; Nuclear receptor ROR-gamma (Mus musculus), P51450; 5.4% of 310,000 active; further: nearly all actives have a fitted effect of over 60% in size
Target sequence (P51450 whole entry, looked up, the tested form may be a part): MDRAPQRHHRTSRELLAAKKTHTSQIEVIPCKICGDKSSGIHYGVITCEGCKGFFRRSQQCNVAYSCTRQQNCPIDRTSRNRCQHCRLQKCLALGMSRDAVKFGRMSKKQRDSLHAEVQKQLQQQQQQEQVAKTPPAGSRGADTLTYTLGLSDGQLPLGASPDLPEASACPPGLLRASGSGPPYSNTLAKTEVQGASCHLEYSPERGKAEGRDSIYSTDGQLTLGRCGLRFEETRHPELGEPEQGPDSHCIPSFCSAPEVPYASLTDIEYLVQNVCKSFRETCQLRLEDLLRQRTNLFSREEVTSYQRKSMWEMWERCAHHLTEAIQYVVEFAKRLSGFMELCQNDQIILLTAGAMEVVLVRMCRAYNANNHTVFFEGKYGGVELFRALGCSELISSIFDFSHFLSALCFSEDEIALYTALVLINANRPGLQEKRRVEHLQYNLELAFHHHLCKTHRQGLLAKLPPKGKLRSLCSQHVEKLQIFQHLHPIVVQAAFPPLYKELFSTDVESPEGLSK
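Drosophila S2 cells stably expressing Gal4-DBD/mouse RORγ fusion under metallothionein promoter plus UAS-luciferase; compound 1 h, then 700 uM CuSO4 induction for 20 h at ambient temperature; inhibition read as reduced luminescence.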
uPA surface inh – qHTS for Inhibitors of Cell Surface uPA Generation | Potency, µM (series often up to 38.3 µM), hits mostly inhibitors | cell surface uPA generation assay, qHTS | 0.31% of 330,000 active | AID 540303, 2011; active means well fitted inhibition curve with a large enough effect; inconclusive means small, poorly fitted or top-dose-only effect; inactive means no such curve, though single readings can be large or run the other way; tested in mouse RAW 264.7 cells; further: nearly all actives have a fitted effect of over 55% in size
BCR signal inh – qHTS Assay to Find Inhibitors of Chronic Active B-Cell Receptor Signaling. ABC-DLBCL IkBa-CBG/CBR reporter, luminescence ratio, 4 h. Potency, µM (highest dose often 46.1 µM), hits mostly inhibitors. 0.05% of 340,000 active. AID 493014, 2011; active means well fitted inhibition curve with a large enough effect in the signal ratio, with a control signal flat, not every such curve was filed as active; inconclusive means small, poorly fitted or top-dose-only effect, or effect the other way, or a change in a side signal; the % refers to the signal ratio
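TMD8 ABC-DLBCL cells carrying doxycycline-inducible green luciferase fused to IkappaBalpha plus unfused red luciferase were exposed to compounds (up to 46 uM) for 4 hrs at 37C. Activity came from the overlap-corrected green/red luminescence ratio.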
VP16 counter – VP16 counterscreen qHTS for inhibitors of ROR gamma transcriptional activity | Drosophila S2 Gal4-VP16 UAS-luciferase, luminescence, 20 h | 3.5% of 310,000 active | Potency, µM (highest dose often 53.6 µM), actives largely listed as inhibitors;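 further: Gal4-VP16 expression switched on by copper sulfate through the metallothionein promoter; nearly all actives have a fitted effect of over 50% in size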
Mito fusion act – qHTS Assay for Small Molecule Inhibitors of Mitochondrial Division or Activators of Mitochondrial Fusion. S. cerevisiae fusion-defective mutant growth rescue, CellTiterGlo 48 h. Potency, µM (titrated, usually from 46.1 µM), most hits filed as activators. 0.23% of 320,000 active. AID 485298, 2010; further: nearly all actives have a fitted effect of over 45% in size
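Temperature-sensitive fusion-defective S. cerevisiae (e.g. fzo1-1, mgm1-5) were grown with compound in YPEG medium (3% ethanol, 3% glycerol) for 48 hours at 37C. Growth rescue was measured as viability by CellTiterGlo luminescence after 10 minutes at ambient.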
a7 integrin act – qHTS for Activators of Integrin-Mediated Alleviation for Muscular Dystrophy; alpha7betagal myoblasts, beta-gal FDG fluorescence, 48 h; Potency, µM (doses to about 38.3 µM), most hits filed as activators; 0.064% of 350,000 active; further: nearly all actives have a fitted effect of over 60% in size
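Alpha7betagal+/- myoblasts (passage 13) were plated 16-24 hr, then exposed to compounds (1:260 dilution of DMSO stock) for 48 hours at 37C. After MPER lysis, β-galactosidase reporter activity was read as FDG fluorescence (ex 480/em 540) after 30 minutes.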
Large screens that a line does not name were inactive; ! = a repeat was not active. Most compounds without a hit are left out; they make up all but 5.5% or so of the library. Unless noted, the call rests on the fitted dose curve; in most records, active means well fitted curve in the direction sought with a large enough effect; inconclusive means small, poorly fitted or top-dose-only effect, or another doubt; inactive means no such curve, though single readings can be large; an effect the other way counts as inactive or inconclusive.

CCn1c(P(C)(=O)O)nc2ccccc21	none
O=C(O)c1ccccc1-c1c2cc(Br)c(=O)cc-2oc2[c]([Hg])c(O)c(Br)cc12	RORg inh inconclusive, VP16 counter 17.8µM! (no result: uPA surface inh, BCR signal inh, Mito fusion act, a7 integrin act)
CCC(=NC1CC1)c1c(O)n(C2CCCCC2)c(=O)[nH]c1=O	none
CCn1c(NN=O)nc2ccccc21	RORg inh 0.501µM, BCR signal inh inconclusive, VP16 counter inconclusive
ClC(Cl)=C(Cl)Cl	none (no result: uPA surface inh, BCR signal inh, Mito fusion act, a7 integrin act)
COc1cc(-c2nc3ccc4ccccc4c3c3c2CCC3)cc(OC)c1OC	RORg inh 5.62µM, BCR signal inh inconclusive, VP16 counter 22.4µM
CC(C)(C)c1ccc(-c2n[nH]c(=S)n2CCCN2CCOCC2)cc1	RORg inh 7.94µM
Cc1occc1C(=O)Nc1ccccc1	none (no result: uPA surface inh, BCR signal inh, Mito fusion act, a7 integrin act)
CCN(CC)c1ccccc1	none (no result: a7 integrin act)
CCBr	none (no result: uPA surface inh, BCR signal inh, Mito fusion act, a7 integrin act)
Cc1cc(-c2ccccc2)n(-c2cc(N/N=C/c3ccccc3O)ncn2)n1	RORg inh 11.2µM, uPA surface inh 10µM, BCR signal inh 14.6µM, VP16 counter 5.62µM
CC/C(=N\NC(=O)c1ccccc1)c1c(O)n(C2CCCCC2)c(=O)[nH]c1=O	RORg inh 14.1µM, BCR signal inh inconclusive, VP16 counter inconclusive
C[S@@](=O)CCCCN=C=S	RORg inh 3.2µM (no result: uPA surface inh, BCR signal inh, Mito fusion act, a7 integrin act)
C=CCOC(C)=O	none (no result: uPA surface inh, BCR signal inh, Mito fusion act, a7 integrin act)
Oc1ccccc1-[n+]1c(-c2ccccc2)cc(-c2ccccc2)c(O)c1-c1ccccc1	uPA surface inh inconclusive, BCR signal inh inconclusive, Mito fusion act 11.2µM (no result: RORg inh, VP16 counter)
C#Cc1cccc2c1c(C(=O)c1ccc(Cn3c(C)nc4cnccc43)c(F)c1)cn2C(=O)N(C)C	none (no result: uPA surface inh, BCR signal inh, Mito fusion act, a7 integrin act)
Cc1cc(C(=O)Cn2nnc(-c3ccc(Cl)cc3)n2)c(C)n1-c1ccccc1	RORg inh inconclusive, VP16 counter 22.4µM
O=C(Cl)c1ccccc1F	none (no result: uPA surface inh, BCR signal inh, Mito fusion act, a7 integrin act)
CCC(=O)Nc1nc2ccccc2n1Cc1ccc(Cl)cc1	RORg inh 0.4µM, uPA surface inh inconclusive, BCR signal inh inconclusive, VP16 counter 1.3µM
CCOC(=O)C(NC(=O)C(Cc1ccc(N(CCCl)CCCl)cc1)NC(C)=O)C(C)C (stereo not given)	Mito fusion act 4µM
Cc1cc(C)c2sc(NC(=O)c3ccc([N+](=O)[O-])o3)nc2c1	RORg inh 5.01µM, uPA surface inh inconclusive, BCR signal inh inconclusive, VP16 counter 10µM
Cc1ccc(C(=O)Nc2nc3ccccc3[nH]2)cc1	RORg inh 2.5µM, BCR signal inh inconclusive, VP16 counter 3.5µM
O=C(Cc1ccc(Cl)cc1)Nc1ccccc1N1CCN(C(=O)c2ccccc2)CC1	BCR signal inh inconclusive
CC(C)=CCCC1(C)C=Cc2c(O)c3c(c(CC=C(C)C)c2O1)OC12C(=CC4CC1C(C)(C)OC2(C/C=C(/C)C(=O)O)C4=O)C3=O (stereo not given)	RORg inh 3.16µM, VP16 counter 5.01µM (no result: uPA surface inh, BCR signal inh, Mito fusion act, a7 integrin act)
CCN1CCN(c2cc(C)c3cc(NC(=O)c4ccc(OC)c(OC)c4)ccc3n2)CC1	uPA surface inh 7.94µM
COc1cccc(C(C)NC(=O)Nc2cccc(C(F)(F)F)c2)c1 (stereo not given)	RORg inh inconclusive, BCR signal inh inconclusive, VP16 counter 35µM
CC[C@@]1(O)C(=O)OCc2c1cc1n(c2=O)Cc2cc3c(NC(=O)CN)cccc3nc2-1	BCR signal inh inconclusive
O=C(NCc1ccc(C(=O)N2CCC3(CC2)OCCO3)cc1)c1ccc2c(c1)OCO2	none (no result: uPA surface inh)
CC1CC(=O)c2c(cc3c(-c4c(O)cc(O)c5c(O)c6c(cc45)OC(C)CC6=O)c(O)cc(O)c3c2O)O1 (stereo not given)	RORg inh 5.01µM, uPA surface inh inconclusive, BCR signal inh inconclusive, VP16 counter 12.6µM
CO[C@@H](COC(N)=O)C1=C(N2CC2)C(=O)C(C)=C(N2CC2)C1=O	RORg inh inconclusive, VP16 counter 11.2µM (no result: uPA surface inh, BCR signal inh, Mito fusion act, a7 integrin act)
COc1cccc(CN2C(=O)[C@@H]3Cc4c([nH]c5ccccc45)C(C)(C)N3C2=O)c1	none (no result: RORg inh, BCR signal inh, VP16 counter, Mito fusion act, a7 integrin act)
O=C(O)c1ccc(/C=C/C(=O)c2ccc3c(c2)OCCCO3)cc1	RORg inh 5.01µM, BCR signal inh inconclusive, VP16 counter 10µM
CCOC(=O)C/C(C)=N/NC(=O)COc1ccccc1C	RORg inh 14.1µM, VP16 counter inconclusive
COC(=O)C(Cc1ccc(N(CCCl)CCCl)cc1)N=Cc1ccccc1O (stereo not given)	RORg inh 7.94µM, BCR signal inh inconclusive, VP16 counter inconclusive
Cc1ccc(N2C(=O)CS(=O)C(c3ccccc3)C2=O)cc1C (stereo not given)	BCR signal inh inconclusive
Cc1cc(C(=O)Nc2ccc(CC(=O)O)cc2)c(C)o1	RORg inh 11µM, VP16 counter inconclusive
CCCc1cc2c(n1Cc1ccco1)C(C)C1CN(C(=O)c3ccccc3)C(C)(C(=O)OC)C21 (stereo not given)	none (no result: uPA surface inh, BCR signal inh, Mito fusion act, a7 integrin act)
CN1CCC2(CC1)N=C(c1ccc(F)cc1)C(=S)N2	RORg inh 13µM
C[C@@H](NC(=O)c1nc[nH]c1C(=O)NCc1ccc(CNC(=O)OC(C)(C)C)cc1)c1ccccc1	none (no result: RORg inh, VP16 counter)
C/C(=N\NC(=S)Nc1ccccc1)c1c(O)n(C)c(=O)n(C)c1=O	RORg inh 8.91µM, VP16 counter inconclusive
CC[C@@]1(O)C(=O)OCc2c1cc1n(c2=O)Cc2cc3ccccc3nc2-1	RORg inh 0.0562µM, BCR signal inh inconclusive, VP16 counter inconclusive, Mito fusion act 13µM! (no result: uPA surface inh, a7 integrin act)
CCc1ccc(N2C(=O)NC(=O)/C(=C/c3cccn3CCOc3ccc(C)cc3)C2=O)cc1	RORg inh inconclusive, VP16 counter inconclusive
CCC1(OC(=O)CN)C(=O)OCc2c1cc1n(c2=O)Cc2cc3ccccc3nc2-1 (stereo not given)	RORg inh inconclusive, BCR signal inh inconclusive, VP16 counter inconclusive, Mito fusion act 0.794µM, a7 integrin act inconclusive
Nc1c(C(=O)OC2CCCCC2)c2nc3ccccc3nc2n1CC1CCCO1 (stereo not given)	RORg inh 11.2µM
COc1c(CC=C(C)C)c2c(c3oc(=O)c(-c4ccc(O)cc4)c(O)c13)C=CC(C)(C)O2	none (no result: uPA surface inh, BCR signal inh, Mito fusion act, a7 integrin act)
